Assay results as given in PubChem BioAssay AID504467 (National Center for Advancing Translational Sciences (NCATS), 2011).
Out of some 330,000 compounds screened, about 7,700 (2.3%) were called active. Where a call stands in place of a potency, no number is given. Roughly 26% stayed inconclusive and do not appear here. Calls come from the whole dose curve; as a rule, active = well fitted inhibition curve with a large enough effect; inconclusive = small, poorly fitted or top-dose-only effect, or effect the other way; inactive = flat fitted curve, though single readings scatter. The sample as a whole holds a higher share of actives than the screen did.

assay: qHTS screen for small molecules that inhibit ELG1-dependent DNA repair in human embryonic kidney (HEK293T) cells expressing luciferase-tagged ELG1; conditions: HEK293T ELG1-luciferase reporter, luminescence, 16 h, DNA damage induced by 5-fluorouridine; series mostly up to 46.1 µM; note: nearly all actives have a fitted effect of over 55% in size
Procedure, shortened: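 Overnight (16 hr) co-exposure of 2,000 cells/well to 5-fluorouridine and compound at 37 °C preceded detection. Luciferase was quantified via ONE-Glo luminescence; loss of signal denotes inhibition.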
Potency is the fitted concentration of half-maximal effect.

SMILES | Potency
CCOc1ccccc1NC(=O)Cn1nnc(C(=O)NCc2cccs2)c1N | inactive
CC(NC(=O)COC(=O)CCC(=O)c1ccc(Cl)cc1)c1ccccc1 (centres undefined) | inactive
COc1ccc(C(=O)Nc2nc(-c3ccc(S(=O)(=O)N4CCOCC4)cc3)cs2)cc1 | 11.6 µM (active)
CCOc1ccc(N=Cc2c(O)n(-c3cccc(C)n3)c(=O)c3ccccc23)cc1 | inactive
CCC(=O)Nc1ccc(C(=O)CSc2nnc(CNc3ccc(Cl)cc3)o2)cc1OC | 11.6 µM (active)
C[C@H]1COC(=O)[C@H](CC(=O)OC(C)(C)C)C/C=C\C[C@@H](CC(=O)N[C@H](CO)Cc2ccccc2)C(=O)N1 | inactive
CCC(C(=O)NCc1cccnc1)n1nc(C)c2sc3ccccc3c2c1=O (centres undefined) | inactive
CN(Cc1nc2ccccc2s1)C(=O)c1ccc(F)cc1 | inactive
COc1ccc(CC(=O)Nc2c(C(N)=O)oc3ccccc23)cc1 | inactive
COCCN(Cc1ccccc1)C(=O)Cc1ccc(S(=O)(=O)N2CCOCC2)s1 | inactive
COCCN(CCOC)c1nc(N)c2c(N)nc3c(c2c1C#N)CC(=O)N3Cc1ccc(Cl)cc1 | 5.17 µM (active)
Cc1ccccc1NC(=S)NC(=O)Cc1ccc(Cl)cc1 | inactive
O=C(c1cn(-c2ccccc2)nc1-c1cc2ccccc2oc1=O)N1CCOCC1 | 7.3 µM (active)
N#Cc1ccc(Oc2cc(C(F)(F)F)nc(-c3ccccn3)n2)cc1 | inactive
Cc1ccc2[nH]c(=O)c(CN(CCCN(C)C)C(=O)Nc3cccc(Cl)c3)cc2c1 | inactive
CC1(C(=O)N/N=C/c2cc3c(cc2Br)OCO3)CC1(Br)Br (centres undefined) | inactive
Nc1ncnc2c1ncn2[C@@H]1O[C@H](CNS(=O)(=O)c2ccc(-c3ccno3)s2)[C@@H](O)[C@H]1O | inactive
CCc1ccc(OCC(=O)N(Cc2ccccc2)C2CCS(=O)(=O)C2)cc1 (centres undefined) | inactive
COc1cc(C(=O)NCCOC(=O)c2cccc(N(C)C)c2)cc(OC)c1OC | 11.6 µM (active)
NS(=O)(=O)c1cccnc1Nc1cccc(Cl)c1 | inactive
COc1cc(CN2CCCN(C)CC2)c([N+](=O)[O-])cc1OC | inactive
OC(COc1ccc(Br)cc1)CN1CCCC1 (centres undefined) | inactive
O=C(Nc1cc(Cl)cc(Cl)c1)C(NCCCO)c1ccccc1 (centres undefined) | inactive
CCN(CC(=O)Nc1ccc(S(=O)(=O)N2CCCC2)cc1)CC(=O)Nc1cccc(OC)c1 | inactive
O=C(NNC(=O)c1cccc(S(=O)(=O)Nc2ccc(Cl)cc2)c1)c1ccc(=O)[nH]c1 | inactive

SMILES | Potency
Cc1ccc(F)cc1NC(=O)N1CCCN(c2ccc(C(F)(F)F)cn2)CC1 | 5.17 µM (active)
c1ccc(-c2nc(NCc3ccco3)c3ccccc3n2)cc1 | inactive
COc1ccc(NC(=O)CN(C)C(=O)c2cccc(S(=O)(=O)N3CCN(c4ccccc4)CC3)c2)cc1 | inactive
CC(C)CCn1c(=O)c2c(nc3n2CCCN3Cc2ccccc2)n(C)c1=O | inactive
CCN(C[C@H]1N[C@@](CC)(C(=O)OC)[C@H]2C(=O)N(Cc3ccccc3)C(=O)[C@@H]12)S(=O)(=O)c1ccccc1 | inactive
CC1(C)CC(=O)C=C(c2ccc(Cl)c(C(F)(F)F)c2)C1 | inactive
C/C(Cl)=C\Cn1c(Nc2cccc(C)c2)nc2c1c(=O)n(C)c(=O)n2C | 9.2 µM (active)
Cc1ccc(OCC(=O)Nc2ccccc2C(=O)NC2CC2)cc1 | inactive
CCOc1ccc(CC(=O)NCCS(=O)(=O)N2CCN(c3ccccc3)CC2)cc1 | inactive
CCN(C(=O)CSc1nc2ccccc2n1CC)C1CCS(=O)(=O)C1 (centres undefined) | inactive
CCn1c(SCc2ccccc2)nc2c(c1=O)SCC2 | inactive
O=C(NCC(c1cccs1)N1CCOCC1)c1cc(Cl)ccc1[N+](=O)[O-] (centres undefined) | inactive
COc1cccc(C(=O)NCCS(=O)(=O)NCC2CCCO2)c1 (centres undefined) | inactive
O=C(c1cccs1)N(Cc1cc2ccccc2[nH]c1=O)CC1CCCO1 (centres undefined) | inactive
Cc1noc(C)c1CSCC(=O)N(CCC(C)C)c1c(N)n(Cc2ccccc2)c(=O)[nH]c1=O | inactive
Cc1ccc(OCC(=O)N/N=C\c2ccco2)c(C)c1 | inactive
COc1ccc2c(c1)C(NS(=O)(=O)OCC(Cl)(Cl)Cl)CCC2 (centres undefined) | inactive
O=C(COC(=O)CCCN1C(=O)c2cccc3cccc(c23)C1=O)NC1CCS(=O)(=O)C1 (centres undefined) | inactive
CNC(=O)c1sc(Nc2ccc(OCc3ccccc3)cc2)nc1C | 8.2 µM (active)
COc1ccc(C2=Nn3c(nnc3-c3ccccc3OC)SC2)cc1OC1CCCC1 | 20.6 µM (active)
O=C(c1ccccc1)c1ccc(OCC(O)CN2CCCC2)cc1 (centres undefined) | inactive
COc1ccc(OC)c(C(=O)c2ccc(Cl)cc2)c1 | inactive
COC(=O)COc1ccc(S(=O)(=O)N2CCOCC2)cc1 | inactive
CN(C)C1=NC[C@H](Cc2ccccc2)N1CCc1ccc(F)cc1 | inactive
